Records with an inconclusive call do not appear. Active and inactive are the calls of the source. Calls follow the shape of the dose curve; as a rule, active = well fitted cell-killing curve with a large enough effect; inconclusive = small, poorly fitted or top-dose-only effect, or effect the other way; inactive = flat fitted curve, though single readings scatter.
What was measured:
Test in all cases: Primary qHTS to identify gynecologic anti-cancer compounds using libraries of approved drugs and bioactive compounds (AID 1345084); also: nearly all actives have a fitted effect of over 55% in size
C33A = conditions: Gynecologic cancer cell panel viability, ATPlite luminescence, 48 h; series mostly up to 57.5 µM
How it was run: (§1)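 Luminescence from the ATPlite ATP-monitoring reagent indicates viable cell number; lower signal means cytotoxicity. Cells received compound 16 h after seeding and were exposed for 48 h across five concentrations.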

CASKI = conditions: Gynecologic cancer cell panel viability, ATPlite luminescence, 48 h; series mostly up to 57.5 µM
How it was run: as §1

Es-2 = conditions: Gynecologic cancer cell panel viability, ATPlite luminescence, 48 h; series mostly up to 57.5 µM
How it was run: as §1

HeLa = conditions: Gynecologic cancer cell panel viability, ATPlite luminescence, 48 h; series mostly up to 57.5 µM
How it was run: as §1

Hek293T = conditions: Gynecologic cancer cell panel viability, ATPlite luminescence, 48 h, control line for the selectivity index; series mostly up to 57.5 µM
How it was run: as §1

JEG-3 = conditions: Gynecologic cancer cell panel viability, ATPlite luminescence, 48 h; series mostly up to 57.5 µM
How it was run: as §1

OV90 = conditions: Gynecologic cancer cell panel viability, ATPlite luminescence, 48 h; series mostly up to 57.5 µM
How it was run: as §1

PA-1 = conditions: Gynecologic cancer cell panel viability, ATPlite luminescence, 48 h; series mostly up to 57.5 µM
How it was run: as §1

SKOV3 = conditions: Gynecologic cancer cell panel viability, ATPlite luminescence, 48 h; series mostly up to 57.5 µM
How it was run: as §1

Tov-21-G = conditions: Gynecologic cancer cell panel viability, ATPlite luminescence, 48 h; series mostly up to 57.5 µM
How it was run: as §1

Tov112D = conditions: Gynecologic cancer cell panel viability, ATPlite luminescence, 48 h; series mostly up to 57.5 µM
How it was run: as §1

CAOV3 = conditions: Gynecologic cancer cell panel viability, ATPlite luminescence, 48 h; series mostly up to 57.5 µM
How it was run: as §1
% is scaled to controls: 0 for no effect and ±100 for the full control effect.

CC(C)CC(=O)n1cc(C(N)=O)c(=O)cc1C(O)c1ccccc1 (centres undefined)
inactive: Potency (C33A) | Potency (CASKI) | Potency (Es-2) | Potency (HeLa) | Potency (Hek293T) | Potency (JEG-3) | Potency (OV90) | Potency (PA-1) | Potency (SKOV3) | Potency (Tov-21-G) | Potency (Tov112D)

CC[C@H]1OC(=O)[C@H](C)[C@@H](OC2C[C@@](C)(OC)[C@@H](O)[C@H](C)O2)[C@H](C)[C@@H](OC2O[C@H](C)C[C@H](NC)[C@H]2O)[C@](C)(O)C[C@@H](C)CN(C)[C@H](C)[C@@H](O)[C@]1(C)O (some centres undefined)
inactive: Potency (C33A) | Potency (CASKI) | Potency (Es-2) | Potency (HeLa) | Potency (Hek293T) | Potency (JEG-3) | Potency (OV90) | Potency (PA-1) | Potency (SKOV3) | Potency (Tov-21-G) | Potency (Tov112D)

C[C@@H]1CC[C@]2(C)C3(C)CC[C@@]2(OC3=O)[C@@]12C[C@H](c1ccoc1)OC2=O
inactive: Potency (C33A) | Potency (CASKI) | Potency (Es-2) | Potency (HeLa) | Potency (Hek293T) | Potency (JEG-3) | Potency (OV90) | Potency (PA-1) | Potency (SKOV3) | Potency (Tov-21-G) | Potency (Tov112D)

O=C(/C=C/c1ccc(O)cc1)OCC1=CC2OC(=O)C3=CO[C@@H](O[C@@H]4O[C@H](CO)[C@@H](O)[C@H](O)[C@H]4O)[C@H]1[C@@H]32 (some centres undefined)
inactive: Potency (C33A) | Potency (CASKI) | Potency (Es-2) | Potency (HeLa) | Potency (Hek293T) | Potency (JEG-3) | Potency (OV90) | Potency (PA-1) | Potency (SKOV3) | Potency (Tov-21-G) | Potency (Tov112D)

CC(c1c[nH]c2ccccc12)C(O)C(=O)O (centres undefined)
inactive: Potency (C33A) | Potency (CASKI) | Potency (Es-2) | Potency (HeLa) | Potency (Hek293T) | Potency (JEG-3) | Potency (OV90) | Potency (PA-1) | Potency (SKOV3) | Potency (Tov-21-G) | Potency (Tov112D)

CC(C)(O)/C=C1/C(=O)C(C)(C)C(=O)C(C)(C)C1(O)O[C@@H]1O[C@H](COC(=O)c2cc(O)c(O)c(O)c2)[C@@H](O)[C@H](O)[C@H]1O (some centres undefined)
inactive: Potency (C33A) | Potency (CASKI) | Potency (Es-2) | Potency (HeLa) | Potency (Hek293T) | Potency (JEG-3) | Potency (OV90) | Potency (PA-1) | Potency (SKOV3) | Potency (Tov-21-G) | Potency (Tov112D)

C=CC1(C)C=C2C(=O)CC3C(C)(C)CCCC3(C(=O)O)C2(O)CC1 (centres undefined)
inactive: Potency (C33A) | Potency (CASKI) | Potency (Es-2) | Potency (HeLa) | Potency (Hek293T) | Potency (JEG-3) | Potency (OV90) | Potency (PA-1) | Potency (SKOV3) | Potency (Tov-21-G) | Potency (Tov112D)

COc1ccc(/C=C/C(=O)O[C@@H]2[C@@H](O)[C@H](C)O[C@@H](OC3C4C=COC(O[C@@H]5O[C@H](CO)[C@@H](O)[C@H](O)[C@H]5O)C4C4(CO)OC34)[C@@H]2O)cc1OC (some centres undefined)
inactive: Potency (C33A) | Potency (CASKI) | Potency (Es-2) | Potency (HeLa) | Potency (Hek293T) | Potency (JEG-3) | Potency (OV90) | Potency (PA-1) | Potency (SKOV3) | Potency (Tov-21-G) | Potency (Tov112D)

CC(=O)O[C@@H]1[C@H](O[C@@H]2OC[C@](O)(CO)[C@H]2O)[C@@H](O[C@@H]2O[C@@H](C)[C@H](O)[C@@H](O)[C@H]2O)[C@H](OC(=O)[C@]23CCC(C)(C)C[C@H]2C2=CCC4[C@@]5(C)C[C@H](O)[C@H](O[C@@H]6O[C@H](C(=O)O)[C@@H](O)[C@H](O)[C@H]6O)[C@@](C)(C(=O)O)C5CC[C@@]4(C)[C@]2(C)CC3)O[C@@H]1C (some centres undefined)
inactive: activity change, negative = cytotoxicity (C33A) -3.02% [at 11.6 µM] | activity change, negative = cytotoxicity (CASKI) 0.959% [at 11.6 µM] | activity change, negative = cytotoxicity (Es-2) 1.8% [at 11.6 µM] | activity change, negative = cytotoxicity (HeLa) 0.991% [at 11.6 µM] | activity change, negative = cytotoxicity (Hek293T) 9.21% [at 11.6 µM] | activity change, negative = cytotoxicity (JEG-3) 0.39% [at 11.6 µM] | activity change, negative = cytotoxicity (OV90) 0.243% [at 11.6 µM] | activity change, negative = cytotoxicity (PA-1) -6.11% [at 11.6 µM] | activity change, negative = cytotoxicity (Tov-21-G) 1.94% [at 11.6 µM] | activity change, negative = cytotoxicity (Tov112D) 2.89% [at 11.6 µM]

O=C1NC(=Nc2ccccc2F)S/C1=C\c1ccc(C(=O)O)cc1
inactive: Potency (C33A) | Potency (CAOV3) | Potency (Es-2) | Potency (HeLa) | Potency (Hek293T) | Potency (JEG-3) | Potency (OV90) | Potency (PA-1) | Potency (Tov-21-G) | Potency (Tov112D)

CCn1cc(C2=NOC(C(=O)Nc3c(C)n(C)n(-c4ccccc4)c3=O)C2)c(C)n1 (centres undefined)
inactive: Potency (C33A) | Potency (CASKI) | Potency (Es-2) | Potency (HeLa) | Potency (Hek293T) | Potency (JEG-3) | Potency (OV90) | Potency (PA-1) | Potency (SKOV3) | Potency (Tov-21-G) | Potency (Tov112D)

COc1cc(C2Oc3c(O)cc(CCCO)cc3C2CO)ccc1O[C@H]1O[C@H](C)[C@@H](O)[C@H](O)[C@@H]1O (some centres undefined)
inactive: Potency (C33A) | Potency (CASKI) | Potency (Es-2) | Potency (HeLa) | Potency (Hek293T) | Potency (JEG-3) | Potency (OV90) | Potency (PA-1) | Potency (SKOV3) | Potency (Tov-21-G) | Potency (Tov112D)

CCOC(=O)c1ccnc(CNCC(=O)N(CC)CCN(C)C)c1
inactive: Potency (C33A) | Potency (CASKI) | Potency (Es-2) | Potency (HeLa) | Potency (Hek293T) | Potency (JEG-3) | Potency (OV90) | Potency (PA-1) | Potency (SKOV3) | Potency (Tov-21-G) | Potency (Tov112D)

O=C(c1ccc(F)cc1)C1CCN(CCn2c(=O)nc3n(c2=O)CCCC3)CC1
inactive: Potency (C33A) | Potency (CAOV3) | Potency (Es-2) | Potency (HeLa) | Potency (Hek293T) | Potency (JEG-3) | Potency (OV90) | Potency (PA-1) | Potency (Tov-21-G) | Potency (Tov112D)

C=C/C=C/[C@@H]1OC[C@H](/C=C/C=C/C)[C@H]1O
inactive: Potency (C33A) | Potency (CASKI) | Potency (Es-2) | Potency (HeLa) | Potency (Hek293T) | Potency (JEG-3) | Potency (OV90) | Potency (PA-1) | Potency (SKOV3) | Potency (Tov-21-G) | Potency (Tov112D)

CCC(CCO[C@@H]1O[C@H](CO[C@H]2OC[C@](O)(CO)[C@H]2O)[C@@H](O)[C@H](O)[C@H]1O)C(C)(C)O (some centres undefined)
inactive: Potency (C33A) | Potency (CASKI) | Potency (Es-2) | Potency (HeLa) | Potency (Hek293T) | Potency (JEG-3) | Potency (OV90) | Potency (PA-1) | Potency (SKOV3) | Potency (Tov-21-G) | Potency (Tov112D)

c1ccc(Nc2nc3c(s2)CCCc2[nH]ncc2-3)nc1
inactive: Potency (C33A) | Potency (CASKI) | Potency (Es-2) | Potency (Hek293T) | Potency (JEG-3) | Potency (OV90) | Potency (PA-1) | Potency (SKOV3) | Potency (Tov-21-G) | Potency (Tov112D)

C/C(=C\CCC(C)(O)c1ccc(C)cc1)C(=O)O (centres undefined)
inactive: Potency (C33A) | Potency (CASKI) | Potency (Es-2) | Potency (HeLa) | Potency (Hek293T) | Potency (JEG-3) | Potency (OV90) | Potency (PA-1) | Potency (SKOV3) | Potency (Tov-21-G) | Potency (Tov112D)

CC(=O)OC[C@]12[C@H](OC(C)=O)C(=O)[C@@H]3[C@@H](OC(C)=O)[C@@]14O[C@@]3(C)COC(=O)c1cccnc1[C@@H](C)[C@H](C)C(=O)O[C@@H]([C@H](OC(C)=O)[C@@H]2OC(C)=O)[C@]4(C)O
inactive: Potency (C33A) | Potency (CASKI) | Potency (Es-2) | Potency (HeLa) | Potency (Hek293T) | Potency (JEG-3) | Potency (OV90) | Potency (PA-1) | Potency (SKOV3) | Potency (Tov-21-G) | Potency (Tov112D)

c1ccc(Cc2ncc3c(n2)CCNCC3)cc1
inactive: Potency (C33A) | Potency (CASKI) | Potency (Es-2) | Potency (HeLa) | Potency (Hek293T) | Potency (JEG-3) | Potency (OV90) | Potency (PA-1) | Potency (SKOV3) | Potency (Tov-21-G) | Potency (Tov112D)

NC(=O)c1ccc(OCC2NC(=O)C3CCCN3C2=O)cc1 (centres undefined)
inactive: Potency (C33A) | Potency (CASKI) | Potency (Es-2) | Potency (HeLa) | Potency (Hek293T) | Potency (JEG-3) | Potency (OV90) | Potency (PA-1) | Potency (SKOV3) | Potency (Tov-21-G) | Potency (Tov112D)

CC1(C)O[C@]23C[C@H]1C[C@H](OC(=O)c1ccoc1)[C@]2(C)[C@@H](OC(=O)c1ccoc1)CCC3(C)O (some centres undefined)
inactive: Potency (C33A) | Potency (CASKI) | Potency (Es-2) | Potency (HeLa) | Potency (Hek293T) | Potency (JEG-3) | Potency (OV90) | Potency (PA-1) | Potency (SKOV3) | Potency (Tov-21-G) | Potency (Tov112D)

O=C(O)c1cnn(-c2nc3cc(OC(F)(F)F)c(Cl)cc3[nH]2)c1
inactive: Potency (C33A) | Potency (CAOV3) | Potency (Es-2) | Potency (HeLa) | Potency (Hek293T) | Potency (JEG-3) | Potency (OV90) | Potency (PA-1) | Potency (Tov-21-G) | Potency (Tov112D)

O=C(c1ccc(NS(=O)(=O)c2cccc3cccnc23)cc1)N1CCN(CC2CC2)CC1
inactive: Potency (C33A) | Potency (CASKI) | Potency (Es-2) | Potency (HeLa) | Potency (Hek293T) | Potency (JEG-3) | Potency (OV90) | Potency (PA-1) | Potency (Tov-21-G) | Potency (Tov112D)

CC1(C)NC2N(C1=O)c1ccccc1C2(O)CC(C(=O)O)n1cnc2ccccc2c1=O (centres undefined)
inactive: Potency (C33A) | Potency (CASKI) | Potency (Es-2) | Potency (HeLa) | Potency (Hek293T) | Potency (JEG-3) | Potency (OV90) | Potency (PA-1) | Potency (SKOV3) | Potency (Tov-21-G) | Potency (Tov112D)

CC(C)C1(O[C@@H]2O[C@H](CO)[C@@H](O)[C@H](O)[C@H]2O)CC=C(CO)CC1 (some centres undefined)
inactive: Potency (C33A) | Potency (CASKI) | Potency (Es-2) | Potency (HeLa) | Potency (Hek293T) | Potency (JEG-3) | Potency (OV90) | Potency (SKOV3) | Potency (Tov-21-G) | Potency (Tov112D)

From PubChem BioAssay (NCATS)
